Drawing on PubChem BioAssay (Tox21), this text covers Potency for six compounds.

Results filed as inconclusive are left out. Activity calls are given as the source filed them. Unless noted, calls follow the shape of the full dose curve.

A short description of assay [1]: Nuclear factor erythroid 2-related factor 2/antioxidant responsive element (Nrf2/ARE) small molecule agonists: qHTS cell viability counter screen in human keratinocytes (AID 1919968; active = well fitted curve in the direction sought with a large enough effect in the repeat runs; an effect the other way counts as inactive or inconclusive; also: nearly all actives have a fitted effect of over 55% in size; also: potency is read from the fitted curve at half-maximal effect). A digest of the protocol:
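After a 5 h attachment period, ARE-reporter keratinocytes were dosed with compounds in DMSO and then cultured 23 h at 37 C. Cell viability came from CellTiter-Fluor signal read after a further 1 h.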
(In qHTS, concentration-response curves come from the screen itself.)

Assay [2] concerns the target Gonadotropin-releasing hormone receptor (Homo sapiens) (UniProt P30968). The experiment in a line: Human gonadotropin-releasing hormone receptor (GnRHR) small molecule agonists, calcium flux assay in GnRHR-HEK293 cells (AID 1920063). Also: nearly all actives have a fitted effect of over 35% in size. A digest of the protocol: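 We seeded human GnRHR-expressing HEK293 cells for 18 hours, loaded them with calcium dye for an hour at 37 C, added test compounds, and recorded fluorescence intensity kinetically for three minutes.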
(In general: Calcium assays in cells follow changes in intracellular calcium, usually with a dye or a luminescent sensor.)

Assay [3] concerns the target KiSS-1 receptor (Homo sapiens) (UniProt Q969F8). Nature of the assay: Human kisspeptin (KISS1R) small molecule agonists, calcium flux assay in KISS1R-HEK293 cells (AID 1920064; active = well fitted curve in the direction sought with a large enough effect in the repeat runs; an effect the other way counts as inactive or inconclusive). The method in brief: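 Kinetic calcium assay, 1 s sampling over 3 min at Ex/Em 480/540, in HEK293 cells engineered with human KISS1R; compounds delivered in DMSO after 1 h dye loading.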
Assay [4] is described as follows: G protein-coupled receptor (GPCR) small molecule agonists, calcium flux assay: HEK293 wild type cell line counter screen (AID 1920065). The method in brief: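 Calcium-sensitive dye, loaded 1 h at 37 C into cells cultured 18 h, reports compound-evoked calcium release as fluorescence (Ex/Em 480/540), measured over 3 min. Agonist mode; 15-point titrations, triplicate.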

The nature of assay [5]: p53 small molecule agonists, cell-based qHTS assay with human liver microsomes (AID 1963577). A digest of the protocol:
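p53RE-bla cells, 4,000/well, compound added after 5 h, with human liver microsomes 0.5 mg/mL and NADPH 0.5 mg/mL final; 16 h at 37 C, then LiveBLAzer 2 h RT, fluorescence.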

Assay [6] in a line: p53 small molecule agonists, cell-based qHTS assay with rat liver microsomes (AID 1963578). Also: potency is read from the fitted curve at half-maximal effect. The method in brief:
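p53RE-bla cells, 4,000/well, pre-incubated 5 h, then given compounds plus rat liver microsomes (0.5 mg/mL final) and NADPH (0.5 mg/mL final). Incubation 16 h at 37 C; beta-lactamase reporter read by LiveBLAzer fluorescence after 2 h at room temperature.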

A short description of assay [7]: p53 small molecule agonists, cell-based qHTS assay with human liver microsomes: qHTS cell viability counter screen (AID 1963579). Also: nearly all actives have a fitted effect of over 45% in size. Also: potency is read from the fitted curve at half-maximal effect. A digest of the protocol: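 p53RE-bla cells, 4,000/well, dosed 5 hours after plating, with human liver microsomes (0.5 mg/mL final) plus NADPH (0.5 mg/mL final), 16 hours at 37 C. Viability read as CellTiter-Glo luminescence after 30 min at room temperature.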

A short description of assay [8]: p53 small molecule agonists, cell-based qHTS assay with rat liver microsomes: qHTS cell viability counter screen (AID 1963580). Also: nearly all actives have a fitted effect of over 45% in size. A digest of the protocol:
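p53RE-bla HCT-116 cells were exposed 16 h at 37 C to compounds with rat liver microsomes (0.5 mg/mL) and NADPH (0.5 mg/mL). Viability was measured in the same wells as ATP content by CellTiter-Glo luminescence.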

A short description of assay [9]: p53 small molecule agonists, cell-based qHTS assay (AID 1963582; active = well fitted activation curve with a large enough effect in the signal ratio in the repeat runs, not every such curve was filed as active; the % refers to the signal ratio). The method in brief: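 In this cell-based concentration-response screen, a p53 response element drives beta-lactamase; cells received DMSO-borne compounds after 5 h culture and were incubated a further 16 h before FRET substrate development.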
Assay [10] has as its target 5-hydroxytryptamine receptor 2A (Homo sapiens) (UniProt P28223). Nature of the assay: 5-hydroxytryptamine receptor 2A (HTR2A) small molecule antagonists, cell-based qHTS assay (AID 1963586). Also: nearly all actives have a fitted effect of over 45% in size. The method in brief:
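Antagonist-mode intracellular calcium assay: DOI (4 nM) added after 5 min compound pre-incubation at room temperature to dye-loaded HTR2A-CHO cells. Fluorescence followed for 3 min, sampled every second.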

Assay [11] shares this target. The experiment in a line: 5-hydroxytryptamine receptor 2A (HTR2A) small molecule agonists, cell-based qHTS assay (AID 1963587). Also: nearly all actives have a fitted effect of over 30% in size. The method in brief: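 CHO cells stably expressing human HTR2A, plated 18 h, loaded with calcium dye 1 h at 37 C. Agonist mode: compounds added and intracellular calcium fluorescence recorded kinetically for 2 min at 1 sec intervals.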
The target of assay [12] is Muscarinic acetylcholine receptor M1 (Homo sapiens) (UniProt P11229). Nature of the assay: Cholinergic receptor muscarinic 1 (CHRM1) small molecule antagonists, cell-based qHTS assay (AID 1963588). Also: nearly all actives have a fitted effect of over 40% in size. The method in brief: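 CHRM1-CHO calcium-flux assay, antagonist mode. Cells were seeded 18 h, dye-loaded 1 h at 37 C and given compound for 5 min at RT, then acetylcholine was added at 50nM. FDSS fluorescence was read 3 min; 15 concentrations, three runs.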

Assay [13] has the same target. Nature of the assay: Cholinergic receptor muscarinic 1 (CHRM1) small molecule agonists, cell-based qHTS assay (AID 1963589). Also: nearly all actives have a fitted effect of over 35% in size. A digest of the protocol:
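Measures agonist-induced intracellular calcium rise. Stable human CHRM1 CHO line, 1 h dye load at 37 C, compounds from DMSO, kinetic fluorescence read.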

Assay [14] has as its target Beta-2 adrenergic receptor (Homo sapiens) (UniProt P07550). The experiment in a line: Adrenergic beta2 receptor (ADRB2) small molecule antagonists, cell-based qHTS assay (AID 1963592). Also: series mostly up to about 92 µM; nearly all actives have a fitted effect of over 50% in size. A digest of the protocol: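 Cells (CHO, stable ADRB2 overexpression) incubated 18-20hr at 37C; compounds added from DMSO; agonist mix (1nM isoproterenol, 100uM IBMX, 25uM Ro-20-1724) added; 0.5hr RT; d2-cAMP and anti-cAMP-cryptate added; 1hr RT; 665/615 nm read.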

Assay [15] addresses D(2) dopamine receptor (Homo sapiens) (UniProt P14416). The experiment in a line: Dopamine D2 receptor (DRD2) small molecule agonists, cell-based qHTS assay (AID 1963594). Also: nearly all actives have a fitted effect of over 35% in size. A digest of the protocol: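 HEK293 cells stably expressing human DRD2, pre-treated with PDE inhibitor Ro20-1724 (0.1 mM final) and compound 10 min at room temperature, then stimulated with NKH477 (200nM […]) for 30 min. cAMP read by HTRF (665/620 nm).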

Assay [16] shares this target. Nature of the assay: Dopamine D2 receptor (DRD2) small molecule antagonists, cell-based qHTS assay (AID 1963595; active = well fitted inhibition curve with a large enough effect in the signal ratio in the repeat runs, with a control signal flat; the % refers to the signal ratio). A digest of the protocol: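 Stable D2 receptor HEK293 line, 24 h after seeding. Compound preincubated 10 min, then quinpirole (12 nM) with forskolin analogue NKH477 (200 nM), 30 min, room temperature. Detection by time-resolved FRET of cAMP.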
The nature of assay [17]: p53 small molecule agonists, cell-based qHTS assay: qHTS cell viability counter screen (AID 1963581). Also: nearly all actives have a fitted effect of over 45% in size. Also: potency is read from the fitted curve at half-maximal effect. The method in brief:
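Following 5 h attachment, HCT-116 p53RE-bla cells took up compound for 16 h at 37 C; the reporter was read with B/G FRET substrate (2 h RT), and viability then via CellTiter-Glo ATP luminescence.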

A short description of assay [18]: cAMP Responsive Elements (CRE) small molecule agonists, cell-based qHTS assay (AID 1963590). A digest of the protocol: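 A CRE-responsive beta-lactamase reporter in HEK 293T cells was used. Treatment ran 3 h at 37 C; detection used LiveBLAzer B/G FRET substrate for 2 h at room temperature.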
The target of assay [19] is Beta-2 adrenergic receptor (Homo sapiens) (UniProt P07550). The experiment in a line: Adrenergic beta2 receptor (ADRB2) small molecule agonists, cell-based qHTS assay (AID 1963593).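 Also: CHO cells stably overexpressing human ADRB2.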 The method in brief:
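CHO cells stably over-expressing ADRB2 were plated overnight at 37C, then dosed with compounds plus a stimulation mix containing 100uM IBMX and 25uM Ro-20-1724 for 0.5hr at room temperature. cAMP was measured by HTRF competition, 1hr.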

Assay [20] is described as follows: cAMP Responsive Elements (CRE) small molecule antagonists, cell-based qHTS assay (AID 1963591; active = well fitted inhibition curve with a large enough effect in the signal ratio in the repeat runs, not every such curve was filed as active; the % refers to the signal ratio). The method in brief: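 HEK293T cells carrying a CRE-driven beta-lactamase reporter receive compound and NKH477 (0.25 uM final) for 3 h. Fluorescence from LiveBLAzer B/G FRET substrate is read after 2 h at room temperature.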

Sequence of D(2) dopamine receptor (Homo sapiens) (P14416 whole entry, looked up): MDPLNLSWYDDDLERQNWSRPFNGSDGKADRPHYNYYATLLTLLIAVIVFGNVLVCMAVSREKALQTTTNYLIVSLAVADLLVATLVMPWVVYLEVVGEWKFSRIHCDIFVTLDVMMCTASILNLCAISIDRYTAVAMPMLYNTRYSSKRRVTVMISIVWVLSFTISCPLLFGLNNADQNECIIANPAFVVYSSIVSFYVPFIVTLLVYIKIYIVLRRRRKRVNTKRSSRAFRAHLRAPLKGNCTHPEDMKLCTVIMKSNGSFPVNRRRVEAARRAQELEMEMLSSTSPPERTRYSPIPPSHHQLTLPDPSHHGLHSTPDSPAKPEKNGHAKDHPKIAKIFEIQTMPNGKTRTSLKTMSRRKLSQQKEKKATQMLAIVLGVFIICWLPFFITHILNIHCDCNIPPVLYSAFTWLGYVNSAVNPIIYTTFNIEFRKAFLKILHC
Sequence of KiSS-1 receptor (Homo sapiens) (Q969F8 whole entry, looked up): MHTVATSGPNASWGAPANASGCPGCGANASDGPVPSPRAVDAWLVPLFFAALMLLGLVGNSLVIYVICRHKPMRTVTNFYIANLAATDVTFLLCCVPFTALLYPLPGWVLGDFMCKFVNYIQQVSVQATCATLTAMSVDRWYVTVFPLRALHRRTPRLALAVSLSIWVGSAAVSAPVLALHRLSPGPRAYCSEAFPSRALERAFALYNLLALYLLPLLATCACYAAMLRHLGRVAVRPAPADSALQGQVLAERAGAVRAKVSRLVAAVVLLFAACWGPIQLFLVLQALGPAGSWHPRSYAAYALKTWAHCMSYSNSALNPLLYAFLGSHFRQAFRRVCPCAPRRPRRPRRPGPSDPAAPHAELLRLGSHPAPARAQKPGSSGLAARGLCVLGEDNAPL
Sequence of Gonadotropin-releasing hormone receptor (Homo sapiens) (P30968 whole entry, looked up): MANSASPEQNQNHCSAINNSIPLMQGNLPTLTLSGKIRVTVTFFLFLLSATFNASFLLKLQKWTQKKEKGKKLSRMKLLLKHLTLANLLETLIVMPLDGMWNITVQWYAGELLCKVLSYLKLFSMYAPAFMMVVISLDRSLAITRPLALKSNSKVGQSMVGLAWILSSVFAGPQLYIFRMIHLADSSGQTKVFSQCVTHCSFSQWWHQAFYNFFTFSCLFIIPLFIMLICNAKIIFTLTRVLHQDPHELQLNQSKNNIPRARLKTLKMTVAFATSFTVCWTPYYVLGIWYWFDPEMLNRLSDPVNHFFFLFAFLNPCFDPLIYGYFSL
Sequence of Beta-2 adrenergic receptor (Homo sapiens) (P07550 whole entry, looked up): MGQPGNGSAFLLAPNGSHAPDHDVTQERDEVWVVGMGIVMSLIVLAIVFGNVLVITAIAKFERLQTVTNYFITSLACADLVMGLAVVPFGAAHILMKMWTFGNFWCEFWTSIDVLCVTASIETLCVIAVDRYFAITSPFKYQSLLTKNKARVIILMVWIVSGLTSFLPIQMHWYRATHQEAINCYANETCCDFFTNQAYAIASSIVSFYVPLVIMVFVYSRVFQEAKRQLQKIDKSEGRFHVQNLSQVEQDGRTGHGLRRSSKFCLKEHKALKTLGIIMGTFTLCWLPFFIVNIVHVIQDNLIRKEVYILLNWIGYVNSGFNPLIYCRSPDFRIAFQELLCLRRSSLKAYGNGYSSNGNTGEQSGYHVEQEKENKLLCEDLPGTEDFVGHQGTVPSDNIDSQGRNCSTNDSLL
Sequence of 5-hydroxytryptamine receptor 2A (Homo sapiens) (P28223 whole entry, looked up): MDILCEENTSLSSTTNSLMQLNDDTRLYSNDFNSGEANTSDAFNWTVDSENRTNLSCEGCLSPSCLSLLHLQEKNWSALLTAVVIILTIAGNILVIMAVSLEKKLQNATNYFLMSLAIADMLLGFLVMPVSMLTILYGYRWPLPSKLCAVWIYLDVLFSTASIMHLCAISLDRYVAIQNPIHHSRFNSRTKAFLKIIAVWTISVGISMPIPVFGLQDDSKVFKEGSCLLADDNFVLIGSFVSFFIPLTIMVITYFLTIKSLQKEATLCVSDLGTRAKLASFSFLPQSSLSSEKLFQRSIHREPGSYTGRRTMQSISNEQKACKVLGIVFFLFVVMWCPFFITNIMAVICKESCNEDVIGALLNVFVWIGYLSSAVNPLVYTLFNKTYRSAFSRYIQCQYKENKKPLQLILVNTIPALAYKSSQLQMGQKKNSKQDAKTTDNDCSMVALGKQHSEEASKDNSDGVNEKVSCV
Sequence of Muscarinic acetylcholine receptor M1 (Homo sapiens) (P11229 whole entry, looked up): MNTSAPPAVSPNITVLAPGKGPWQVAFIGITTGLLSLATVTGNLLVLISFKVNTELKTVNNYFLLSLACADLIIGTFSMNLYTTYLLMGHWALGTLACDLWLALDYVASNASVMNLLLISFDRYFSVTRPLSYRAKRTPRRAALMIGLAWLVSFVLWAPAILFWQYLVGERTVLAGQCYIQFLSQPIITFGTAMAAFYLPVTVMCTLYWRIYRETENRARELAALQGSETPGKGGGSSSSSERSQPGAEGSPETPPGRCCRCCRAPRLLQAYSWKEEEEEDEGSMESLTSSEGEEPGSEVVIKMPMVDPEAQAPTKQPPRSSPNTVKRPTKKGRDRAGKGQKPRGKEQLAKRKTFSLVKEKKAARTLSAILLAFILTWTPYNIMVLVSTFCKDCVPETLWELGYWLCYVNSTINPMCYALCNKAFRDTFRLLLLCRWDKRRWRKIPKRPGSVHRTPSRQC

On to `COC1=CC(=O)O[C@@H](/C=C/c2ccccc2)C1`, for which the Potency result in [1], in assay [2], in [3], in assay [4], in assay [5] and in assay [6] was “inactive” each time. Also, the Potency entry in assay [7], in [8], in [9], in [10], in assay [11] and in assay [12] was “inactive” throughout. The Potency result in assay [13], in [14], in [15] and in assay [16] was “inactive” throughout.

As to `CC1CCC(C(C)C)C(OC(=O)c2ccccc2N)C1` (centres undefined), the Potency in [1] was 30.2 µM (active); in [6], 35.8 µM (active); in assay [7], 35.8 µM (active); in assay [17], 31.9 µM (active). Also, the Potency entry in assay [2], in assay [3], in [4], in assay [5], in [8] and in assay [11] was “inactive” throughout. Besides, the Potency entry in [13], in assay [18], in assay [14] and in assay [15] was “inactive” throughout.

`N=C(N)[Se]`: the Potency result in assay [1], in [2], in assay [3], in assay [4], in assay [5] and in assay [6] was “inactive” throughout. Also, the Potency result in assay [8], in assay [17], in assay [10], in assay [12], in [13] and in assay [18] was “inactive” each time. Also, the Potency entry in [19], in [15] and in [16] was “inactive” throughout.

As for `O=C(O)C(O)C(O)C(=O)O` (centres undefined), the Potency result in [1], in [2], in assay [3], in assay [4], in [7] and in [8] was “inactive” each time. Besides, the Potency entry in assay [17], in assay [10], in assay [11], in assay [12], in assay [13] and in [18] was “inactive” each time. In addition, the Potency entry in assay [20], in [14], in assay [19] and in assay [15] was “inactive” in each case.

In the case of `CC(=O)O.CC(=O)O.CC(=O)O.CC(=O)O.CC(=O)O.CC(=O)O.CC(=O)O.O.O.[Cr].[Cr].[Cr]`, the Potency entry in assay [1], in [2], in assay [3], in assay [4], in assay [7] and in assay [8] was “inactive” in each case. Also, the Potency result in [17], in assay [10], in assay [11], in [12], in [13] and in [18] was “inactive” each time. The Potency entry in assay [20], in [14], in assay [19], in assay [15] and in assay [16] was “inactive” each time.

As for `C#CC1(O)CCCCC1`, the Potency entry in assay [1], in assay [2], in [3], in assay [4], in [5] and in [7] was “inactive” in each case. Further, the Potency entry in assay [8], in assay [9], in assay [11], in assay [12], in assay [13] and in assay [18] was “inactive” throughout. For the same compound, the Potency result in [20], in assay [14], in assay [19] and in assay [16] was “inactive” throughout.
